Only a sample is shown.
aSyn 5UTR act = Activators via SNCA 5'UTR binding, MLPCN; alpha-synuclein 5'UTR reporter, activators screen; activity score, % (tested at 7.5 µM), hits read low; 7.1% of 300,000 active; AID 1814; in the data active = activity score below about -60%
* marks the source's active call; other numbers are inactive results.

SMILES	aSyn 5UTR act
CC(=O)Nc1cccc(OCC(=O)Nc2sccc2C(N)=O)c1	-81.7*
CN(C)CCCN(C(=O)c1ccco1)c1nc(-c2ccc(Cl)cc2)cs1	-74.8*
Cc1ccc(-n2nc3ccc(NC(=O)c4cccc([N+](=O)[O-])c4C)cc3n2)cc1	-66.3*
Cc1ccc(NC(=O)Nc2ccon2)cc1	-101.6*
Cc1cc2ccccn2c1C(C[N+](=O)[O-])c1ccc(N(C)C)cc1 (stereo not drawn)	-79.6*
Cc1nn(-c2ccccc2)c(Cl)c1/C=N/NC(=O)c1ccco1	-106.0*
S=C(NCCN1CCOCC1)N/N=C/c1c2ccccc2cc2ccccc12	-74.1*
[O-]/[N+](=C\c1ccco1)c1ccc(Cl)cc1	-164.0*
CCOc1ccc(C(=O)c2cc([N+](=O)[O-])ccc2N2CCOCC2)cc1	79.1
COc1ccc(-n2ncc3c(N4CCN(Cc5ccccc5)CC4)ncnc32)cc1	-115.0*
CCCC(=O)c1ccc(N2CCOCC2)c(F)c1	-97.4*
Cc1nc2ccc(NC(=O)CS(=O)(=O)c3ccccc3)cc2s1	-101.1*
Cc1cc(C(=O)Nc2ccccc2)oc1C	-112.4*
Oc1c(Br)cc(Br)cc1/C=N/Nc1ccc(Cl)nn1	96.7
Nc1nonc1-c1noc(COc2ccccc2Cl)n1	-161.7*
O=C(c1ccccc1)c1ccc2c(c1)OCCCO2	-63.6*
O=C(COc1ccccc1Cl)NC(=S)N1CCc2ccccc21	-86.7*
Cc1cc(C)nc(Nc2n[nH]c(-c3ccccc3Br)n2)n1	-115.4*
O=C(Nc1cccc(F)c1)N1CCC(c2ccccc2)CC1	-109.2*
Cc1cc(C)n(-c2nncc(-c3ccccc3)n2)n1	-75.8*
Cc1ccc(-n2ncc3c(NCc4ccco4)ncnc32)cc1C	-183.0*
CCC(=O)Nc1ccc(C(=O)Nc2cccc(C)n2)cc1	-168.9*
CCCS(=O)(=O)c1nc(S(=O)(=O)c2ccc(C)cc2)c(N2CCN(CCO)CC2)s1	-97.8*
C/C(=N\NC(=O)c1csc(C)c1C)c1ccc(Cl)s1	-124.9*
CC(C)NC(=O)c1nc2ccccc2s1	-83.8*
SMILES	aSyn 5UTR act
Cc1ccc(O)c(C(=O)CC(=O)c2cccc(F)c2)c1	-84.7*
COCC(=O)Nc1cc(C(=O)Nc2ccccc2)ccc1Cl	-78.9*
N#C/C(=C\c1c(N2CCN(c3ccccc3)CC2)nc2ccccn2c1=O)C(N)=O	-71.2*
CC(C)=CC(=O)Nc1ccc(Cl)cc1	-90.0*
CN(C)S(=O)(=O)c1cccc(C(=O)Nc2cc(Cl)ccc2O)c1	-86.6*
CCCCOc1cccc(-c2cc(C(=O)NNC(=S)NCC)c3ccccc3n2)c1	-69.0*
O=C(CN1CCN(CCN2C(=O)c3cccc4cccc(c34)C2=O)CC1)c1ccc(F)cc1	-64.9*
CCCc1ccc(-c2cc(C(=O)Nc3ccc([N+](=O)[O-])cn3)c3ccccc3n2)cc1	-90.3*
Cc1nn(-c2ccc(F)cc2)c2sc(C(=O)N3CCCCCC3)cc12	-83.7*
CSc1ccc(-c2sc(Nc3ccccc3)n[n+]2-c2ccc(F)cc2)cc1	-143.4*
COc1ccc(-c2nn(-c3ccccc3)cc2/C=N/NC(=O)c2ccc3c(c2)OCO3)cc1	-116.1*
O=C(Oc1cccc(NC(=O)c2ccco2)c1)c1cccc(S(=O)(=O)N2CCCC2)c1	-72.0*
Cc1cc(/C=C(\C#N)C(=O)NCc2ccco2)c(C)[nH]1	-64.2*
O=C(NCc1ccccn1)Nc1ccc(Br)cc1Cl	-72.3*
CC(C)(CNC(=O)c1ccc(-c2ccccc2Cl)o1)N1CCOCC1	-123.7*
CN(C)/C=N/c1ncn(-c2ncc(C(F)(F)F)cc2Cl)n1	-84.8*
O=C(c1cc(-c2ccc(Cl)cc2Cl)on1)N1CCCCCC1	-71.5*
CN1CCN(CC(=O)N(C)c2nc(-c3ccccc3)cs2)CC1	-150.1*
COc1ccc(Cl)cc1NC(=O)c1cnc2n(c1=O)CCS2	-78.4*
Cc1nn(CC(=O)c2ccccc2Cl)c(C)c1[N+](=O)[O-]	-176.9*
CCOC(=O)c1c(-c2ccccc2)nc2ccc(C)cn12	-165.9*
COc1ccccc1Nc1ncnc2c1c(C)c(C)n2CCO	-103.0*
COc1ccc(NC(=O)c2ccccc2NC(=O)CSc2ccccc2)cc1	-78.9*
CCOC(=O)c1sc(=NC(=O)c2cccc(Br)c2)n(C)c1C	-188.2*
CC(C)C(=O)Nc1cccc(-c2csc(-c3ccccc3)n2)c1	-69.9*
SMILES	aSyn 5UTR act
COc1cc(C(=O)N/N=C/c2cn(Cc3cccc(F)c3)c3ccccc23)ccc1O	62.1
CC(=O)Nc1ccc2nc(-c3ccc(Br)o3)[nH]c2c1	-127.2*
CCCCC1CCC(c2nc(-c3ccccn3)no2)CC1 (stereo not drawn)	96.6
Cc1nc(NCCc2ccc(S(N)(=O)=O)cc2)c2c3c(sc2n1)CCC3	-116.3*
O=C(NCc1cccnc1)/C(=C\c1ccc(-c2ccc(Cl)c(Cl)c2)o1)S(=O)(=O)c1ccccc1	-331.6*
Cc1ccccc1-c1nc2ccccc2[nH]1	-134.2*
NC(=NCc1ccco1)NC(=O)c1ccc(Cl)cc1	-127.7*
Cc1ccc(-c2cc(-c3c(C)nn(C)c(=O)c3N)[nH]n2)cc1	-109.6*
COc1ccccc1NC(=O)COc1ccccc1	-91.4*
CCCOc1ccc(/C=N/NC(=S)Nc2ccccc2[N+](=O)[O-])c(O)c1	100.6
CCn1c(C)cc(O)c(C(=O)Nc2cccc(Cl)c2)c1=O	-95.6*
O=C(NCCc1c[nH]c2ccccc12)C(=O)Nc1ccccc1	-65.3*
Cc1ccc(N=c2sc(C)c(C)n2C)cc1	-178.0*
O=C(Cn1ncc(Cl)c(Cl)c1=O)N1CCOCC1	-61.6*
Cc1ccc(-c2cn(-c3ccccc3)c(=S)[nH]2)cc1C	-93.9*
